From PubChem BioAssay AID485317 (Broad Institute, 2010)
The campaign covered roughly 290,000 compounds. About 11,000 (3.8%) were called active.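 Rule for the calls: active = mean replicate inhibition above about 79%, with every replicate also reaching it (limit read from the data); inconclusive = only one of the two criteria met; inactive = mean below limit and not every replicate reaching it.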 The list comes from a sample in which actives are over-represented; it also holds similar structures and randomly drawn compounds.

Target: FAD-linked sulfhydryl oxidase ALR (Homo sapiens) (UniProt P55789)
Sequence (P55789 whole entry, looked up): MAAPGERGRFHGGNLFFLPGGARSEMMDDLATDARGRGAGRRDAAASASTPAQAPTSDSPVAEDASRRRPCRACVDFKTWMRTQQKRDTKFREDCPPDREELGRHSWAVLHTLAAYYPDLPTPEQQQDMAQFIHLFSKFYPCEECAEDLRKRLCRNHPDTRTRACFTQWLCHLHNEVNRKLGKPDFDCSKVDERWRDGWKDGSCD
Test: ALR-catalysed DTT oxidation blockers – biochemical, H2O2 detection, HRP-luminol luminescence, single point, primary screen (AID 485317)
Conditions: purified ALR, active compounds read high, concentration not given here

inhibition, active:
C=CCNC(=S)N1CCc2[nH]c3ccccc3c2C1 98.3%, CC(=O)N1CC(=O)N(CC(=O)Nc2ccc(Br)cc2)C1=S 99.4%, Cc1ccc(SC(=O)COc2ccc(C)c(C)c2)cc1 98.5%

inhibition, inactive:
COc1ccc(-c2nc(CS(=O)(=O)CC(=O)NCc3cccc(Br)c3)c(C)o2)cc1 22.1%, Cc1cc(C(=O)OCC(=O)N2C(C)CCCC2C)c2ccccc2n1 (stereo not drawn) -5.22%, O=C(O)Cc1ccc(NC(=O)Nc2cccc3ccccc23)cc1 -53.7%, Cc1ccc(NC(=O)c2cccc(S(=O)(=O)N3CCCc4ccccc43)c2)nc1 -1.14%, Cn1cccc1C(=O)NNC(=O)COc1ccc(Br)cc1 -4.16%, CCOc1ccc(C(C)NC(=O)CN2C(=O)NC3(CCCCC3)C2=O)cc1OCC (stereo not drawn) -15.6%, CCN(CC(=O)Nc1c(F)cccc1F)C(=O)c1ccc(S(=O)(=O)N2CCCCC2)cc1 -1.01%, COc1cc(Cl)c(C)cc1NC(=O)CSc1nnc(-c2ccco2)n1CC(C)C 2.64%, Nc1nc(SCC(=O)Nc2ccc(Cl)c([N+](=O)[O-])c2)n[nH]1 -3.76%, Cc1cc(C(=O)OCC(=O)Nc2ccccc2Cl)c(C)o1 -4%, COc1ccc(Cl)cc1NC(=O)CN(C)C(=O)c1cc2ccccc2cc1OC -4.22%, COc1ccc(N2CCN(S(=O)(=O)c3cc4c5c(c3)C(C)C(=O)N5CCC4)CC2)cc1 (stereo not drawn) 22.9%, COc1cccc(-c2ccc3c(c2)S(=O)(=O)c2cccc(C(=O)O)c2C3=O)c1OC -0.409%, O=C(COC(=O)/C=C/c1nc2ccccc2s1)Nc1ccccc1Oc1ccccc1 28.6%, COc1ccc(S(=O)(=O)NC(C)C(=O)Nc2cccc([N+](=O)[O-])c2)cc1 (stereo not drawn) 3.92%, CCCCn1c(N)c(N(CCC(C)C)C(=O)c2ccc(COc3ccccc3)o2)c(=O)[nH]c1=O 0.673%, Cc1ccc(N2C(=O)C3C(c4ccccc4)(C2=O)C3(c2ccccc2)c2ccccc2)cc1 (stereo not drawn) -4.39%, Cc1cc(=O)[nH]c(SCC(N)=O)c1C#N -1.22%, O=C(OCCN1C(=O)c2ccccc2C1=O)[C@@H]1CC(O)CN1S(=O)(=O)c1ccccc1[N+](=O)[O-] (stereo partly drawn) -2.79%, C=CCSc1ccc(S(=O)(=O)N2CCN(C)CC2)cn1 0.831%
